# Assay outcomes deposited in PubChem by National Center for Advancing Translational Sciences (NCATS).
# The list is not random: actives were taken first. Their share in the collection is about 2.2%.
# Mm-Cpn inhibitor: blocks the Methanococcus maripaludis chaperonin Mm-Cpn. purified Mm-Cpn ATPase, ADP Transcreener TR-FRET. Potency, µM (doses to about 76.9 µM), without a hit: at the top dose activity, negative = inhibition, actives largely listed as inhibitors. actives 0.031% (n = 330,000). AID 504842; further: potency means the concentration at half of the fitted maximal effect; on the % scale 0 is the no-effect control and ±100 the full control effect; nearly all actives have a fitted effect of over 80% in size
#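 ATPase turnover read by TR-FRET ADP competition (Eu cryptate antibody/ADP-d2, 665/590 nm): 10uM ATP final, 25nM Mm-CPN final, 30 min 37degC after 10-min compound preincubation, pH 7.4 Tris/KCl/MgCl2/DTT buffer.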
# uPA generation: cell surface uPA generation inhibition; cell surface uPA generation assay, qHTS; Potency, µM (doses to about 38.3 µM), for the others: at the top dose activity change, negative = inhibition, hits mostly inhibitors; actives 0.31% (n = 330,000); AID 540303; active means well fitted inhibition curve with a large enough effect; inconclusive means small, poorly fitted or top-dose-only effect; inactive means no such curve, though single readings can be large or run the other way; tested in mouse RAW 264.7 cells; further: potency means the concentration at half of the fitted maximal effect; on the % scale 0 is the no-effect control and ±100 the full control effect; nearly all actives have a fitted effect of over 55% in size
# GLP1R cytotox: cytotoxicity in counter-screen for GLP-1R inverse agonists; HEK293 cAMP-luciferase reporter cells, luminescence, 24 h; Potency, µM (top dose mostly 38.3 µM), without a hit: at the top dose activity change, negative = inhibition, actives largely listed as inhibitors; actives 0.13% (n = 410,000);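 further: loss of luciferase light is scored as toxicity; potency means the concentration at half of the fitted maximal effect; on the % scale 0 is the no-effect control and ±100 the full control effect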
#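 To flag toxic compounds, the library was rerun on cells for 24 hr at 37 deg C and 5% CO2. Viability-linked luminescence was captured 12 min after adding luciferase detection reagent.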
# CCT chaperon mod: modulators of cytosolic chaperonin (CCT/TRiC) activity. purified chaperonin ATPase assay, HTRF ADP detection, 30 min. actives 0.3% (n = 360,000). activity change, % (concentration not given with the values), hits read low; in the data active means activity change below about -30%; further: on the % scale 0 is the no-effect control and ±100 the full control effect
#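 First, chaperonin was dispensed at 40 nM or 20 nM final depending on batch activity. Next, compounds were pinned at 76 uM and ATP added at 10 uM. After 30 min at 37 °C, ADP detection reagents ran 30 min at ambient temperature.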
# GLP1R inv ag: inverse agonists of human GLP-1 receptor. P43220. HEK293 GLP-1R CRE-luciferase, luminescence, 24 h; GLP-1R form is constitutively active. Potency, µM (titrated, usually from 38.3 µM), without a hit: top-dose activity change, negative = inhibition, usual class: inhibitors. actives 1.6% (n = 410,000); further: potency means the concentration at half of the fitted maximal effect; on the % scale 0 is the no-effect control and ±100 the full control effect; nearly all actives have a fitted effect of over 55% in size
# Target sequence (P43220 whole entry, looked up): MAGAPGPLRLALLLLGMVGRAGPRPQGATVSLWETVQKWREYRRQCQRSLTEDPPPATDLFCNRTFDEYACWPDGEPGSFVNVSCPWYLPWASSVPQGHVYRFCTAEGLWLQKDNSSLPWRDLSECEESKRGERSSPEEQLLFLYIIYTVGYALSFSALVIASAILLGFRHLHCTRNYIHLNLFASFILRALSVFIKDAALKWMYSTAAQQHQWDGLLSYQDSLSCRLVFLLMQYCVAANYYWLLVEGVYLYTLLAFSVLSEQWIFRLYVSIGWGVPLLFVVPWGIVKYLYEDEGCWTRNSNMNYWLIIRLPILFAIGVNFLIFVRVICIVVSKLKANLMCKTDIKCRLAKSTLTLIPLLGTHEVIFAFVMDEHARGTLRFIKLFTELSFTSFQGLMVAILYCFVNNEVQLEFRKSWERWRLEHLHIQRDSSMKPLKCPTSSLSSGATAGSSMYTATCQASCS
#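 Readout was luciferase luminescence, measured 12 min after detection reagent at room temperature. Beforehand, GLP-1R reporter HEK293 cells had sat 12 h, then received compounds for 24 hr at 37 deg C.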
# GLP-1R agonist: GLP-1 receptor (human) agonism; P43220; HEK293 GLP-1R CRE-luciferase, luminescence, 4-6 h; cells express a hypersensitive GLP-1R form; Potency, µM (series often up to 45.6 µM), inactives show top-dose activation, hits mostly activators; actives 0.007% (n = 380,000); further: potency means the concentration at half of the fitted maximal effect; % of control where 0% means no effect
# * marks the source's active call; other numbers are inactive results; ? = inconclusive; nt = no result shown; [ ] = dose if it differs, or a comment. Unless noted, the call rests on the fitted dose curve; in most records, active means well fitted curve in the direction sought with a large enough effect; inconclusive means small, poorly fitted or top-dose-only effect, or another doubt; inactive means no such curve, though single readings can be large; an effect the other way counts as inactive or inconclusive.
SMILES,Mm-Cpn inhibitor,uPA generation,GLP1R cytotox,CCT chaperon mod,GLP1R inv ag,GLP-1R agonist
COc1ccccc1CNc1nc(NCc2ccccc2OC)c2sccc2n1,nt,nt,?,-1,11µM*,-3%
COc1ccc(CNCCC(c2ccc(F)cc2)c2ccc(OC(C)C)cc2)cc1OC (stereo unspecified),1%,-7%,?,2,4µM*,9%
Cc1ccc(S(=O)(=O)NCCC(=O)Nc2ccc(Cl)cc2C(=O)c2ccccc2)cc1,4%,2%,11%,-6,11µM*,8%
C/C1=C\[C@@H](C)C/C=C/[C@H]2[C@@H]3O[C@]3(C)[C@@H](C)[C@H]3[C@H](Cc4c[nH]c5ccccc45)NC(=O)[C@]32C(=O)/C=C/C(=O)[C@@H]1O,nt,0.79µM*,?,2,?,-8%
Fc1ccc(CCNCc2cccc(Cl)c2)cc1,0%,1%,-2%,2,?,17%
CCOc1cc2c(cc1OCC)-n1cccc1C(c1ccc(OC)c(O)c1)NC2 (stereo unspecified),1%,1%,-12%,-5,?,17%
C[C@H]1[C@@H]2Cc3ccc(O)cc3[C@]1(C)CCN2CCc1ccccc1,nt,nt,nt,nt,nt,4%[96 µM]
CCOc1cc(C2NCc3ccccc3-n3cccc32)ccc1OC (stereo unspecified),0%,-9%,0%,-1,10µM*,-4%
COC(=O)C1=C(c2ccc(F)cc2OCc2ccccc2)C[C@@H]2CC[C@H]1N2C(=O)NCCOc1ccccc1,-2%,?,0%,-1,?,3%
O=c1nc(/C=C/c2ccc(Cl)cc2Cl)cc(C(F)(F)F)[nH]1,-2%,?,-7%,2,4µM*,-4%
Brc1ccc2c(c1)C(OC1CN3CCC1CC3)c1ccccc1CS2 (stereo unspecified),1%,?,10µM*,1,?,-43%
Cc1ccc(N2CC(C(=O)Nc3cc(S(=O)(=O)N4CCCCC4)ccc3C)CC2=O)cc1 (stereo unspecified),nt,nt,2%,-2,?,5%
ClC(Cl)(Cl)c1nc2ccccc2n2nncc12,-1%,-13%,?,1,?,31%
CCc1ccc(NC(=O)c2ccc(F)c(S(=O)(=O)N3CCC4(CC3)OCCO4)c2)cc1,nt,nt,2%,nt,?,nt
COc1cc(C(=O)Oc2ccccc2/C=N/NC(=O)c2ccc(C)cc2)cc(OC)c1OC,-3%,-6%,?,-1,1.6µM*,4%
CC(Sc1ncnc2sccc12)C(=O)Nc1ccc(S(=O)(=O)N2CCOCC2)cc1 (stereo unspecified),nt,-4%,-7%,-2,78%,25%
COc1ccc(NC(=O)CCn2cnc3onc(-c4ccc(F)cc4)c3c2=O)cc1OC,nt,nt,-15%,nt,?,nt
Cn1c(=O)oc2cc(S(=O)(=O)Nc3ccccc3O)ccc21,-1%,?,10%,1,-10%,0%
CN(CC(=O)Nc1cccc(F)c1)C(=O)c1ccccc1CCc1ccccc1,1%,6%,?,-2,?,15%
Cc1ccccc1NC(=S)NC(NC(=O)CF)C(Cl)(Cl)Cl (stereo unspecified),1%,1%,3%,0,-19%,5%
Cc1cc(C)cc(NC(=O)CCCn2c3ccccc3c(=O)c3ccccc32)c1,nt,nt,75%,nt,3.5µM*,nt
O=C(c1cc(F)ccc1F)C1CCCN(Cc2cccc(Cl)c2)C1 (stereo unspecified),-2%,16%,6%,0,10µM*,11%
O[C@@H]1[C@@H](O)C=C2CCN3Cc4cc5c(cc4[C@H]1C23)OCO5 (stereo partly specified),-1%,1µM*,?,-4,?,-13%
